Source: PubChem (NMMLSC)
The list is not random: actives were taken first. Their share in the collection is about 1.2%.
Pemphigus Ab inh: human desmoglein-3 autoantibody binding inhibition. P32926. DSG3-coupled beads, scFv-anti-DSG3-GFP binding, flow cytometry; stronger effect = lower value. binding (percent of control), % at 10 µM. 0.48% of 310,000 active;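 active means binding more than 3 SD below its plate's average and above zero; inconclusive means below that plate limit but binding exactly zero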;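 further: hits lower antibody fragment binding to DSG3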
Target sequence (P32926 whole entry, looked up, the tested form may be a part): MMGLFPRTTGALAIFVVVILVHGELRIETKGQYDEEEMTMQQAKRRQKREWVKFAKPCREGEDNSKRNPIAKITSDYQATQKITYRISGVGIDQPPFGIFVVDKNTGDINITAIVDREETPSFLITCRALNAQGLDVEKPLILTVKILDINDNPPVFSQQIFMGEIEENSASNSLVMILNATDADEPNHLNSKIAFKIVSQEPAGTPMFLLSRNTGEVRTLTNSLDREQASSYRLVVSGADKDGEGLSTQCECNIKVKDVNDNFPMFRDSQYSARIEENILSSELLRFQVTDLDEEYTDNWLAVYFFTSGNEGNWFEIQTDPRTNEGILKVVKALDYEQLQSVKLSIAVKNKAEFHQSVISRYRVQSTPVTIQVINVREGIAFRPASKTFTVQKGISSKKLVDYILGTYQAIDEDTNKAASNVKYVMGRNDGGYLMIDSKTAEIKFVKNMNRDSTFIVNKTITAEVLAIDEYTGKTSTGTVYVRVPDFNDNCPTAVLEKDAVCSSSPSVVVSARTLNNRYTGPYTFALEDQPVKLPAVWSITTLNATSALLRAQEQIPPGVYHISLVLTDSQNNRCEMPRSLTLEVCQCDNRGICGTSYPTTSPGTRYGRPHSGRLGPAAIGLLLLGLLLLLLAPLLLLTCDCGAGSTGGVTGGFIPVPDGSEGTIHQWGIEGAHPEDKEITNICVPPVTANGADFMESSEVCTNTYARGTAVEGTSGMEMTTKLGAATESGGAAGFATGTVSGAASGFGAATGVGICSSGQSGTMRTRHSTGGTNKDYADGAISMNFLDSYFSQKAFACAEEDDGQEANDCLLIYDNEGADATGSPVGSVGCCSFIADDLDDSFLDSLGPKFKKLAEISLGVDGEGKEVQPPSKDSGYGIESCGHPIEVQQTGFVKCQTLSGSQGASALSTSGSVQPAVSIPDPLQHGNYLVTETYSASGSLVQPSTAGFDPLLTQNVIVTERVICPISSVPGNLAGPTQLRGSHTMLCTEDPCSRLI
RPL19A-GFP yeast: alters RPL19A-GFP fluorescence in TOR pathway yeast screen | S. cerevisiae RPL19A-GFP strain, flow cytometry, 3 h; stronger effect = lower value | percent response vs DMSO, % at 10 µM | 0.3% of 330,000 active;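 active means percent response vs DMSO below 50%; inconclusive means fewer than 70 events counted for the yeast strain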;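 further: median channel GFP fluorescence of the barcoded RPL19A-GFP strain; ratio of sample median GFP to plate DMSO average so 100% = DMSO; lower means less RPL19A-GFP as with rapamycin TOR inhibition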
CIT2 TOR yeast: alters CIT2-GFP fluorescence in TOR pathway yeast screen; S. cerevisiae CIT2-GFP strain, flow cytometry, 3 h; 100 means same as DMSO wells; GFP response vs DMSO, % at 10 µM; 0.065% of 320,000 active;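 active means GFP response relative to DMSO above a set limit, near the screen mean plus 3 SD, cut at about 150% in these data; inconclusive means Fewer than 70 cells measured for a yeast strain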;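 further: ratio of well median GFP fluorescence to mean of DMSO wells on the plate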
MEP2 TOR yeast: modulators of TOR pathway MEP2-GFP in S. cerevisiae | S. cerevisiae MEP2-GFP strain, flow cytometry GFP, 3 h; 100% = DMSO control level | GFP response vs DMSO, % at 10 µM | 0.51% of 330,000 active | AID 2016;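 active means GFP response versus DMSO above a set limit, roughly screen mean plus 3 SD, cut at about 180% in these data; inconclusive means fewer than 70 cells counted for a yeast strain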;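 further: median GFP fluorescence of the barcode-gated MEP2-GFP cells per well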
AGP1-GFP MLPCN: modulators of TOR pathway AGP1-GFP in S. cerevisiae; S. cerevisiae AGP1-GFP multiplex flow cytometry, 3 h; GFP as percent of DMSO wells; GFP response vs DMSO, % at 10 µM; 0.02% of 320,000 active;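 active means GFP response relative to DMSO above a set limit, near screen average plus 3 SD, cut at about 150% in these data; inconclusive means fewer than 70 cells counted for the yeast strain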;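 further: median GFP channel fluorescence of the gated AGP1 strain per well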
LAP4-GFP MLPCN: yeast TOR pathway LAP4-GFP modulation; S. cerevisiae LAP4-GFP multiplex, flow cytometry GFP, 3 h; median GFP as percent of DMSO wells; GFP response vs DMSO, % at 10 µM; 0.34% of 320,000 active;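 active means GFP response vs DMSO above a set limit, about the screen mean plus 3 SD, cut at about 150% in these data; inconclusive means under 70 cell events counted for the yeast strain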
* hit, by the source's call; ? = inconclusive; / = not tested or not shown; [ ] = dose if it differs, or a comment.

SMILES	Pemphigus Ab inh	RPL19A-GFP yeast	CIT2 TOR yeast	MEP2 TOR yeast	AGP1-GFP MLPCN	LAP4-GFP MLPCN
CN(C)c1ccc(N=Cc2nc(-c3ccccc3)oc2OC(=O)c2cccc(Br)c2)cc1	95.9	102.0	106.2	108.7	96.8	98.2
CC(=O)NCC(=O)NC(C(=O)Nc1ccc2c(c1)OCCO2)c1ccc(C)cc1 (configuration not stated)	97.2	40.1*[may fluoresce violet]	?	?	?	?
O=C(Nc1c2c(nn1-c1ccccc1)CS(=O)(=O)C2)c1ccc(Br)o1	106.6	/	/	/	/	/
CCCCC(=O)Nc1nn(C)c2nc3c(C)cccc3cc12	92.9	41.6*[may fluoresce violet]	?	358.7*[may fluoresce violet]	?	96.6
Nc1cc(-c2ccc(Cl)cc2)nn1S(=O)(=O)c1ccccc1	24.7*	103.1	98.7	107.9	102.3	107.3
CCOC(=O)C1=C[C@]2(CC)CCCN3CCc4c(n1c1ccccc41)[C@@H]32	75.4*	97.1	93.0	91.7	89.5	107.3
COc1ccccc1Oc1coc2c(CN3CCN(C)CC3)c(O)ccc2c1=O	106.5	63.1	?	224.9*[may fluoresce violet]	?	88.8
CC(C)(C)c1ccc(Cn2c(=O)cnc3ccccc32)cc1	102.9	103.0	102.8	103.6	107.2	95.9
OCC(O)C1OC(Nc2ccc(Cl)cc2)C(O)C1O (configuration not stated)	100.5	55.9	?	309.9*[may fluoresce violet]	?	114.6
CCN(C[C@H]1N[C@@](Cc2ccccc2)(C(=O)OC)[C@H]2C(=O)N(Cc3ccccc3)C(=O)[C@@H]12)C(=O)NC(C)C	98.2	101.9	106.9	102.6	103.8	95.4
COc1ccccc1C(=O)NCCC(=O)N(C)Cc1ccc(C)o1	99.9	?	?	?	?	?
CN(C)Cc1c(O)c(Cl)cc2c3c(c(=O)oc12)CCCC3	102.2	54.4	?	175.0*[may fluoresce violet]	31.9	105.9
CCC1C(=O)N(c2nc(C)cc(C)n2)N=C1C (configuration not stated)	106.4	14.8*[may fluoresce violet]	?	179.6*[may fluoresce violet]	?	97.1
COc1cccc(N=Nc2ccc3cccnc3c2O)c1	93.7	98.7	146.1	111.6	104.5	166.4*
CCN(CC)CCCNC(=O)c1ccccc1NC(=O)C1=CSCCO1	/	104.9	113.3	113.1	117.8	118.6
CC(c1ccc2ccccc2c1)c1ccccc1C(=O)O (configuration not stated)	105.0	/	/	/	/	/
O=C(Nc1ccc2c(c1)OCO2)c1ccc([N+](=O)[O-])cc1[N+](=O)[O-]	111.5	65.2	?	220.4*[may fluoresce violet]	22.7	98.7
CCc1cc2c(=O)oc(-c3ccccc3F)nc2s1	78.6*	93.3	67.2	104.9	79.2	105.7
COc1ccc(NC(=S)N2CCC(C(=O)c3ccc(F)cc3)CC2)cc1	104.9	/	/	/	/	/
COc1ccc(CNC(=O)CCC(=O)Nc2nnc(C(F)(F)F)s2)cc1	105.5	95.1	160.7*[may fluoresce green]	103.1	119.3	104.1
O=C(NCCO)/C(=C\c1cccc([N+](=O)[O-])c1)NC(=O)c1cccs1	95.6	/	/	/	/	/
O=C(O)c1ccc(-c2nc(-c3ccccc3)c(-c3cccs3)[nH]2)cc1	100.4	110.4	111.9	104.6	104.6	105.0
CC(=O)c1oc2ccccc2c1NC(=O)CN1CCCCC1	89.0	98.8	104.6	103.8	106.6	97.0
CNCc1ccccc1Sc1ccc(O)c(O)c1	56.9*	106.7	108.4	101.0	106.3	98.5
COc1cc(C(=O)Nc2cccc(-c3nc4ncccc4o3)c2C)cc(OC)c1OC	103.1	99.5	93.6	95.1	92.3	93.9
SMILES	Pemphigus Ab inh	RPL19A-GFP yeast	CIT2 TOR yeast	MEP2 TOR yeast	AGP1-GFP MLPCN	LAP4-GFP MLPCN
CN1CCN(C(=O)/C(=C/c2ccccc2Cl)NC(=O)c2ccccc2)CC1	109.0	67.3	?	475.4*[may fluoresce violet]	19.6	93.2
Cc1ccc(NC(=O)NNC(=O)C2CC(c3cccs3)=NO2)cc1 (configuration not stated)	95.9	94.6	150.4*[may fluoresce green]	112.0	112.4	103.1
CCC(C)N(CC(=O)Nc1cccc(C)c1C)C(=O)CCl (configuration not stated)	100.0	97.6	103.4	109.9	108.2	106.8
Cc1ccccc1/C(N)=N/OC(=O)c1ccc(F)cc1	102.7	97.2	97.0	100.4	90.5	102.6
Cc1noc(NC(=O)c2cccc(C(F)(F)F)c2)c1Cl	105.2	?	94.4	?	?	?
Cc1ccc(NC(=S)NC(=O)Cc2ccccc2)c(O)c1	91.7	101.5	105.2	106.7	94.3	99.6
Cc1ccc(COC(=O)c2ccc3ccccc3n2)cc1	116.7	101.5	84.5	96.3	93.1	105.5
COc1cccc(NC(=O)Cc2ccccc2)c1	107.8	98.2	86.8	86.4	78.5	108.3
Cc1ccc([C@H]2C[C@@H](O)[C@H](n3cc(-c4ccc(F)cc4)nn3)CN2Cc2cccs2)cc1	94.9	/	/	/	/	/
CC1CCN(C(=O)COc2ncnc3ccccc23)CC1	98.8	46.4*[may fluoresce violet]	?	288.7*[may fluoresce violet]	?	73.7
O=C(O)c1ccccc1NS(=O)(=O)c1cccc(-n2sc3ccccc3c2=O)c1	46.2*	100.8	93.1	102.4	100.3	96.8
O=C1Nc2ccc(Br)cc2/C1=C/C1CC=CCC1 (configuration not stated)	101.3	79.0	96.7	91.5	89.6	192.1*
CCOC(=O)C1=C(Cc2ccc(C)cc2)C(=O)c2ccccc2C1=O	/	100.8	82.9	112.7	81.1	167.9*
Cc1ccc(NC(=O)COc2ccc(/C=N/NC(=O)CSCc3ccccc3)cc2)cc1	80.7*	93.5	101.8	97.8	99.4	91.3
